From PubChem
LDHA inh = LDHA (human) enzyme inhibition; activity change, % (values are at about 110 or 230 µM); purified LDHA, NADH/diaphorase-resazurin fluorescence; stronger effect = lower value; P00338; actives 0.15% (n = 480,000); in the data active = activity change below about -30%; inconclusive = mostly about -25% to -30%;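 note: plate controls were DMSO wells for no effect and wells without enzyme for full effect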
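LDH5 2 nM; NADH 0.06 mM, pyruvate 0.2 mM; 200 mM Tris pH 7.4, EDTA, Tween-20; 5 min RT. Detection: diaphorase 0.133 mg/mL + resazurin 37 µM, fluorescence ex540/em590 at 0 and 20 min; normalized to enzyme-free and DMSO wells.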
Vif-APOBEC3G blk = inhibitors of Vif-APOBEC3G interaction. Q9HC16. HeLa A3G-eYFP + Vif (tagged APOBEC3G with the HIV-1 protein that degrades it), YFP fluorescence, overnight. Potency, µM (highest dose often 46.1 µM), for the others: at the top dose activity, negative = active, usual class: inhibitors. actives 0.076% (n = 410,000). AID 602310; note: potency is the fitted concentration of half-maximal effect; % is set by controls: 0 for no effect and ±100 for the full control effect; nearly all actives have a fitted effect of over 60% in size
Target sequence (Q9HC16 whole entry, looked up): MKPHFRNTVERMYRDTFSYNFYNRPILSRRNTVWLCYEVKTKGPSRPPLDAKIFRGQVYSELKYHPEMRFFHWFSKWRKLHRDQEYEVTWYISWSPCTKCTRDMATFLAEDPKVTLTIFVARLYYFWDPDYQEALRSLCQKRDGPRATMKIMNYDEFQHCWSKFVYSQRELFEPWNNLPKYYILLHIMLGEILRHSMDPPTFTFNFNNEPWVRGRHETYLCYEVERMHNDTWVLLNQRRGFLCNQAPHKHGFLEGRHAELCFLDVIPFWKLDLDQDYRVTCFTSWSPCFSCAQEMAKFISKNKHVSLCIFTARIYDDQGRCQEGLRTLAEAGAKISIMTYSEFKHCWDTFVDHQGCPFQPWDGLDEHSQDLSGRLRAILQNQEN
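Read-out is eYFP fluorescence (Ex 488/Em 500-530) from Vif-expressing HeLa A3G-eYFP cells; more signal means A3G escaped Vif-mediated degradation. Cells plated overnight, compound pinned in, incubated overnight at 37 deg C.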
Vif-A3F inh = inhibitors of Vif-A3F interaction. HeLa A3F-eYFP + Vif (tagged APOBEC3F with the HIV-1 protein that degrades it), YFP fluorescence increase. Potency, µM (doses to about 46.1 µM), for inactives: at the highest dose activity, negative = active. actives 0.2% (n = 390,000). AID 602313; note: potency is the fitted concentration of half-maximal effect; % of control where 0% means no effect; nearly all actives have a fitted effect of over 65% in size
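Fluorescence increase (Ex 488/Em 500-530) after overnight compound treatment at 37 deg C flags inhibition of Vif-driven A3F-eYFP loss in stable HeLa A3F-eYFP/Vif cells seeded overnight beforehand.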
PINK1 expr mod = modulators of PINK1 expression; actives 0.2% (n = 410,000); PINK1 immunofluorescence, high-content cytometry, 24 h; Potency, µM (series often up to 76.6 µM), without a hit: at the top dose activation (PINK1 increase), hits mostly activators; active = well fitted activation curve with a large enough effect; inconclusive = small, poorly fitted or top-dose-only effect; cell line not stated here; note: potency is the fitted concentration of half-maximal effect; % of control where 0% means no effect; nearly all actives have a fitted effect of over 65% in size
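Stable cell line, 250 cells/well, 12 h attachment; compounds pinned at 5 concentrations, 24 h; CCCP control. Fixed with nuclear dye, primary antibodies 12 h at 10 degrees C, secondary plus cell stain; laser-scanning cytometer read.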
mIDH1 inhibitor = blocks human mutant IDH1 R132H enzyme; O75874; IDH1-R132H enzyme, NADPH consumption, diaphorase/resazurin fluorescence; Potency, µM (series often up to 76.6 µM), inactives show at the highest dose activity change, negative = inhibition, actives largely listed as inhibitors; actives 0.093% (n = 390,000); note: potency is the fitted concentration of half-maximal effect; % is set by controls: 0 for no effect and ±100 for the full control effect; nearly all actives have a fitted effect of over 65% in size
Target sequence (O75874 whole entry R132H, stated change not applied): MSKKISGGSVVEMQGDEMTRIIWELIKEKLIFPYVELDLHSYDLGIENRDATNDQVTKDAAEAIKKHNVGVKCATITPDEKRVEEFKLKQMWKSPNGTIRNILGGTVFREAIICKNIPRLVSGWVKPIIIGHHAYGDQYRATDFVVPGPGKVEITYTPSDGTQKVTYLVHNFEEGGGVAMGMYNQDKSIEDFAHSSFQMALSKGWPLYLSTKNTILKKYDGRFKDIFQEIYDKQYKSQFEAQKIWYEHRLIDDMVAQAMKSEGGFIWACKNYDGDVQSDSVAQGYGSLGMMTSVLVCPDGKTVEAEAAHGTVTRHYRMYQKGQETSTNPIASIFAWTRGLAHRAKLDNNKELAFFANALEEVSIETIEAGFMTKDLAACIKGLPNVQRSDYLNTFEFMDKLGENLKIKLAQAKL
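IDH1-R132H (0.5 ug/mL dispensed) in pH 7.5 Tris buffer was preincubated 30 min with compound, then given a substrate mix of 0.016 mM NADPH and 2 mM alpha-KG for 80 min at room temperature; remaining NADPH was read by diaphorase/resazurin fluorescence.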
PTHR1 ag = PTHR1 (human) receptor agonism. Q03431. HEK293 GP2 PTHR1 cells, GloSensor cAMP luminescence, 1 h. Potency, µM (doses to about 115 µM), without a hit: at the top dose activation, hits mostly activators. actives 0.075% (n = 410,000); note: potency is the fitted concentration of half-maximal effect; nearly all actives have a fitted effect of over 55% in size
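HEK-293-derived GP2 cells expressing PTHR1 and a GloSensor cAMP reporter, 3,000/well, plated overnight, given luciferin plus IBMX (each 0.5 mM as added) for 1 h at 37 °C, then compound for 1 h at 37 °C. Luminescence was read after 15 min at room temperature.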
An asterisk follows results filed as active; i = inactive; ? = inconclusive; / = no result given; ! = not confirmed by another sample; [ ] = dose if it differs, or a comment. An excerpt weighted towards active compounds, which were near 0.59% of everything screened. Unless noted, calls come from the whole dose curve; as a rule, active = well fitted curve in the direction sought with a large enough effect; inconclusive = small, poorly fitted or top-dose-only effect, or another doubt; inactive = no such curve, though single readings can be large; an effect the other way counts as inactive or inconclusive.

SMILES | LDHA inh | Vif-APOBEC3G blk | Vif-A3F inh | PINK1 expr mod | mIDH1 inhibitor | PTHR1 ag
O=C(O)/C=C/c1ccc([N+](=O)[O-])o1 | 0 | 2% | 15% | 1% | 1% | 0%
Cc1ccc(NC(=O)c2ccc(NCCN)c([N+](=O)[O-])c2)cc1 | -2 | -1% | 0% | 7% | 2% | i
COCCN(CCOC)C(=O)c1c[nH]c2ccc(S(=O)(=O)N(C)c3ccc(F)cc3)cc2c1=O | -4 | 0% | -2% | 3%[38.3 µM] | -10% | i
CCN1CC=C2C(C#N)=C(N)C(C#N)(C#N)[C@H](c3cccc(OC)c3OC)[C@H]2C1 | 15 | 2% | -10% | ? | ? | -17%[57.5 µM]
Cc1csc(NC(=O)CCC(=O)N(CC(=O)NC2CCCC2)Cc2ccccc2)n1 | -6 | ? | 11µM* | 3% | 12% | i
Cc1nn(C)c2sc(C(=O)NCc3ccccc3)cc12 | -1 | / | / | / | / | /
NC(=O)c1ccc(CNC2(c3ccc(F)cc3)CCCC2)cc1 | 10 | / | / | / | / | /
FC(F)(F)c1cnc(NNC(=S)Nc2ccc(Cl)cc2)c(Cl)c1 | -5 | -4% | -5% | 11µM* | 4% | -25%
Cc1ccc2cc3c(N)c(C(=O)Nc4c(C)[nH]c(=O)[nH]c4=O)sc3nc2c1 | -6 | ? | ? | 32µM* | 4% | -9%
COc1ccc2nc3sc(C(=O)Nc4cc(Cl)c(OC)cc4OC)cc3cc2c1 | -5 | ? | 7.1µM* | 0% | 0% | i
O=C(COc1ccccc1)Nc1nc(-c2ccc(Br)s2)ns1 | 1 | / | / | / | / | /
CC(C)Sc1nc2c(c(=O)[nH]c(=O)n2C)n1Cc1ccccc1 | -30*! | -10% | ? | 0% | 0% | i
Cc1cc(Cl)ccc1OCC(=O)N(Cc1sccc1C)CC1CCCO1 (stereo not drawn) | 9 | / | / | / | / | /
O=C(Nc1ccc(-n2cccn2)c(F)c1)C1CCCN(C(=O)c2ccoc2)C1 (stereo not drawn) | -31* | / | / | / | / | /
Cc1nc2c(-c3ccc(Cl)cc3)c(C)[nH]n2c(=O)c1Cc1ccccc1 | -8 | 3% | 17% | 35µM* | -1% | -18%
CCOc1ccc(Cn2c3ccc(OC)cc3c3nc4ccccc4nc32)cc1 | 1 | ? | 11µM* | 17% | 0% | -3%
C(#CCN1CCN(C(c2ccccc2)c2ccccc2)CC1)COCc1ccccc1 | 2 | / | / | / | / | /
CCOC(=O)c1ccc(Nc2nc3ccccc3nc2NS(=O)(=O)c2ccc(Cl)cc2)cc1 | -4 | -27% | 7.1µM* | 1% | -25% | -39%
CCOc1ccc(N)cc1OCC | 4 | / | / | / | / | /
COc1cccc(/C=N/n2c(C3CCCCC3)n[nH]c2=S)c1 | -13 | 7.1µM* | -9% | 0% | 4% | -9%
O=C(c1cc2cc([N+](=O)[O-])ccc2oc1=O)N(Cc1ccccc1)c1ccccc1 | -3 | / | / | / | / | /
N#C/C(=C\c1ccc([N+](=O)[O-])o1)C(=O)Nc1ccc(F)cc1 | 24 | ? | 22µM* | 19% | 12% | -18%
NC(=O)C[n+]1cccc2ccccc21 | -19 | 0% | -18% | 5%[38.3 µM] | 7% | i
O=C(NC(=S)N1CCN(C2CCCCC2)CC1)c1ccccc1 | -10 | 4% | 22µM* | 2% | 11% | i
Cc1cn2c(N)c(C=C3C=C(Cl)C(=O)C(Cl)=C3)c(=O)nc2s1 | -4 | -11% | 10µM* | ? | 13% | -42%
SMILES | LDHA inh | Vif-APOBEC3G blk | Vif-A3F inh | PINK1 expr mod | mIDH1 inhibitor | PTHR1 ag
CN1CC=C2C(C#N)=C(N)C(C#N)(C#N)[C@H](c3cccc(Cl)c3)C2C1 (stereo partly drawn) | 10 | 0% | ? | 11µM* | -23% | -2%
Cc1cc(C)n2nc(SC(C)C(=O)Nc3ccc(F)cc3Cl)nc2n1 (stereo not drawn) | 33 | / | / | / | / | /
COc1ccc(C(=O)N/N=C/c2ccc(OC)c(CSc3ccccn3)c2)cc1 | -2 | 2% | 4% | 1% | 0% | -19%
Cc1cc(C)c(C(=O)Nc2ccc(Br)c(C(F)(F)F)c2)c(C)c1 | -5 | 3% | 1% | 13µM* | 7% | -8%
O=C(Nc1ccc(F)c(Cl)c1)Nc1nnc([C@H]2C[C@H](O)[C@@H](CO)O2)s1 | -48* | -1% | / | 0% | / | -24%
COc1ccc(/C=C2\N=C(SC)SC2=O)cc1C | 5 | / | / | / | / | /
COc1cccc(N2CCN(Cc3nc4ccccc4c(=O)[nH]3)CC2)c1 | 6 | 1% | 1% | -2% | 4% | i
CCOC(=O)N1CCC(Nc2nc3ccccc3n3nnnc23)CC1 | -1 | -8% | 10µM* | 2% | -1% | -2%
CCOC(=O)N1CC=C2C(C#N)=C(N)C(C#N)(C#N)[C@H](c3ccsc3)[C@H]2C1 | 4 | -8% | -10% | 5%[38.3 µM] | 41µM* | i
O=S(=O)(Nc1nc2ccccc2nc1OCC(F)(F)F)c1cccs1 | -1 | -5% | 25µM* | 1% | 3% | -37%
N#CC1=C(N)C(C#N)(C#N)C(c2cccnc2)C2CC(c3ccccc3)CC=C12 (stereo not drawn) | 12 | -18% | 0% | 2% | 13µM* | -10%
CC(=O)c1ccc(Nc2c([N+](=O)[O-])ccc3nonc23)cc1 | -4 | -1% | -7% | -1% | 0% | i
COc1ccc(N2C(=O)c3ccccc3NC2c2ccc(OC)c(COc3ccccn3)c2)cc1 (stereo not drawn) | -3 | 0% | -4% | 1% | -5% | i
CCCCNc1c(-c2ccc(Sc3ccc(OC)cc3)cc2)nc2cc(C)ccn12 | -16 | 2% | -1% | 28µM* | 7% | -31%
CCCCN1C(=O)/C(=C/C=C2\Oc3ccccc3N2CC)SC1=S | 0 | 1.6µM* | i | ? | 16% | i
CCOC(=O)c1sc(=S)n(C)c1NC(=O)c1ccccc1 | -7 | -2% | -3% | -4% | -7% | -1%
COC(=O)c1ccc(C2CC(=O)Nc3c2cc(Br)c2ccccc32)cc1 (stereo not drawn) | -35* | / | / | / | / | /
CCCOc1ccc(N)cc1N | 32 | ? | 22µM* | 18% | 20% | -15%
COc1cc(/C=C2\C(=N)N3N=C(S(C)(=O)=O)SC3=NC2=O)ccc1OC(=O)c1ccco1 | -3 | -1% | 7.1µM* | 1% | -11% | -18%
c1cn2c(NC3CCCCC3)c(-c3ccc(SC4CCCCC4)cc3)nc2cn1 | 2 | -8% | -6% | 5% | 2% | -80%
Cc1ccc(C(=O)C(C)Sc2nnnn2C)cc1 (stereo not drawn) | -6 | / | / | / | / | /
Cc1ccc(-c2noc(CCC(=O)Nc3ccn(C)n3)n2)cc1 | 14 | / | / | / | / | /
O=[N+]([O-])c1ccc(NN=Cc2ccccc2)nc1 | -6 | -7% | -6% | 1% | -2% | i
CC(C)(C)NC(=O)C(c1ccncc1)N(C(=O)Cn1nnc(-c2ccc(F)cc2)n1)c1cccc(F)c1 (stereo not drawn) | -3 | 1% | -6% | -3% | -4% | 10µM*
